Sampled rows, rich in hits. Any-hit rate of the full collection: about 19%.
Lassa entry inh – qHTS for Inhibitors of binding or entry into cells for Lassa Virus; Lassa virus pseudotype entry inhibition, cell reporter; Potency, µM (top dose mostly 37.9 µM), most hits filed as inhibitors; hit rate 1.2% among 300,000; AID 540256, 2011; calls by dose curve; tested in HEK293 cells; also: nearly all actives have a fitted effect of over 50% in size
Pf growth 48h – Primary qHTS for delayed death inhibitors of the malarial parasite plastid, 48 hour incubation | P. falciparum luciferase growth in erythrocytes, 48 h | Potency, µM (doses to about 28.7 µM), actives largely listed as inhibitors | hit rate 5.9% among 310,000 | AID 504832, 2011
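Luciferase-expressing parasites in RBCs, 2% Hct / 0.1% parasitemia final; RPMI 1640 + 0.5% Albumax; 37 C, 5% CO2, one generation; luminescence read-out, lower signal = inhibition.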
Shiga inhibitor – A qHTS for Small Molecule Inhibitors of Shiga Toxin; Vero cells, Shiga toxin protein synthesis inhibition reporter; AID 2315, 2010; inhibition, % at 38.7 µM; hit rate 9.2% among 290,000; in the data active = inhibition mostly above about 28%, no sharp cut-off; inactive = mostly below about 43%
Pf growth 96h – Primary qHTS for delayed death inhibitors of the malarial parasite plastid, 96 hour incubation | P. falciparum luciferase reporter growth, 96 h | Potency, µM (doses to about 28.7 µM), usual class: inhibitors | hit rate 6.9% among 320,000 | AID 504834, 2011
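Compounds incubated with erythrocytes infected by luciferase-expressing P. falciparum (2% hematocrit, 0.05% parasitemia final) for 96 hours, 37 C in 5% CO2. Growth inhibition scored as decreased luciferase luminescence.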
Cycloheximide cs – Cycloheximide Counterscreen for Small Molecule Inhibitors of Shiga Toxin | max response, % | AID 2314, 2010 | hit rate 12% among 300,000 | cell reporter, cycloheximide protein synthesis inhibition counterscreen; in the data active = max response mostly above about 13%, no sharp cut-off; inactive = mostly below about 14%; also: read at 38.3 µM for the half of the compounds with a filed dose
MARV entry inh – qHTS for inhibitors of binding or entry into cells for Marburg Virus | Marburg virus pseudotyped entry inhibition, cell reporter | Potency, µM (highest dose often 37.8 µM), actives largely listed as inhibitors | hit rate 1.8% among 300,000; calls by dose curve; tested in HEK293 cells
Each line names hits and unclear results; the compound was inactive in the other large screens. Unless noted, calls follow the shape of the dose curve; as a rule, active = well fitted inhibition curve with a large enough effect; inconclusive = small, poorly fitted or top-dose-only effect, or another doubt; inactive = no such curve, though single readings can be large or run the other way.

COc1ccc(/C=N/NC(=O)c2ccc(Br)cc2)cc1CN1CCOCC1	Pf growth 48h inconclusive, Pf growth 96h inconclusive
CCOCCSC1=C(C#N)C(c2cccs2)C(C(C)=O)=C(C)N1 (centres undefined)	none (no result: Pf growth 96h)
COc1ccc(/C=N\n2nnc3ccccc32)cc1	Lassa entry inh 1.4µM, Pf growth 96h 0.41µM, Cycloheximide cs 28, MARV entry inh 2µM
CCOC(=O)c1cc2c(=O)n3ccccc3nc2n(Cc2ccco2)c1=NC(=O)c1cccc(C)c1	MARV entry inh inconclusive (no result: Pf growth 48h, Shiga inhibitor, Pf growth 96h, Cycloheximide cs)
COc1ccc(/C=C2\Sc3ccc(C(=O)NC4CC4)cc3N(C)C2=O)cc1OC	Pf growth 48h inconclusive (no result: Lassa entry inh, MARV entry inh)
Cc1cccc(N(C(=O)CCC(=O)Nc2cccnc2)C(C(=O)NC2CCCC2)c2ccncc2)c1 (centres undefined)	Pf growth 48h inconclusive, Pf growth 96h 11.7µM
CCn1c(N2CCN(C(=O)NC3CCCCC3)CC2)nc2ccccc21	Pf growth 48h inconclusive
CCOc1ccc2nc(C)cc(Nc3cccc([N+](=O)[O-])c3)c2c1	Lassa entry inh inconclusive, Pf growth 48h 1.7µM, Pf growth 96h 1µM, MARV entry inh inconclusive
COc1ccc(C2=NN(Cc3ccccc3)C3C(=O)NC(=O)C23)cc1 (centres undefined)	Pf growth 96h inconclusive, Cycloheximide cs 19.7, MARV entry inh inconclusive
CCOc1ccccc1NC(=O)C1CCCN1C(=O)OCc1ccccc1 (centres undefined)	Pf growth 96h 9.3µM
CC(=O)N(Cc1ccccc1)C1CC(=O)N(Cc2ccccc2)C1=O (centres undefined)	none (no result: Pf growth 48h, Shiga inhibitor, Pf growth 96h, Cycloheximide cs)
CCOP(=O)(OCC)C(NC(=O)c1ccccc1C)C(Cl)(Cl)Cl (centres undefined)	MARV entry inh inconclusive
N/C(=N\OC(=O)CCCN1C(=O)c2ccccc2C1=O)c1ccc(Cl)cc1	Pf growth 96h inconclusive
CCCC[C@]12Cc3cc(OC)c(OC)cc3C(O1)c1c(cc(-c3ccccc3)oc1=O)O2	Pf growth 48h inconclusive, Pf growth 96h 1.5µM (no result: Lassa entry inh)
Cc1c(Cl)cccc1NC(=S)NCC(c1cccnc1)N(C)C (centres undefined)	Pf growth 96h inconclusive
Cc1cccc(CSc2nc3cccnc3n2Cc2ccc(C(=O)NCc3cccs3)cc2)c1	none (no result: Pf growth 48h, Shiga inhibitor, Pf growth 96h, Cycloheximide cs, MARV entry inh)
CCOC(=O)c1ccc(NC(=O)CCOc2ccc(C)cc2)cc1	none (no result: Pf growth 96h)
Cc1ccc(S(=O)(=O)Nc2ccc(C(=O)Nc3ccncc3)cc2)cc1	Pf growth 96h 10µM, MARV entry inh inconclusive
O=c1c(S(=O)(=O)c2ccccc2)cn(Cc2ccc(F)cc2)c2cc(N3CCCC3)c(F)cc12	none (no result: Pf growth 48h, Shiga inhibitor, Pf growth 96h, Cycloheximide cs, MARV entry inh)
CCCCc1c(C)nn(-c2nnc3c4ccccc4n(C)c3n2)c1C	Shiga inhibitor 49, Cycloheximide cs 21
Nc1nc2ccccc2nc1N	Shiga inhibitor 27.7, Cycloheximide cs 13.9
CN(C)NC(=O)c1ccsc1NC(=O)c1ccc(S(=O)(=O)N2CCCC2)cc1	Lassa entry inh inconclusive, Pf growth 48h 12µM, Pf growth 96h 5.2µM, MARV entry inh inconclusive
COc1ccc(NC(=O)CCCn2c(=O)c3sccc3n(Cc3ccccc3)c2=O)cc1	Pf growth 48h inconclusive, Pf growth 96h inconclusive, Cycloheximide cs 26
COc1cc(CNn2c(C)n[nH]c2=S)cc(Cl)c1OCC(=O)NC(C)(C)C	Lassa entry inh inconclusive, Pf growth 48h inconclusive, Pf growth 96h inconclusive, Cycloheximide cs 11, MARV entry inh inconclusive
CC(=O)c1c(C)nc(-c2ccccc2)nc1N	Shiga inhibitor 58, Cycloheximide cs 29 (no result: Lassa entry inh, MARV entry inh)
Cc1nc2ccc(NC(=O)N3CCOCC3)cc2nc1C	Lassa entry inh inconclusive
CC1=C(C)CC(C(=O)Nc2nc(-c3ccc(C)cc3C)c(C)s2)C(C(=O)O)C1 (centres undefined)	MARV entry inh inconclusive
O=C(O)C(Cc1ccccc1)NC(=O)C(c1ccccc1)c1ccccc1 (centres undefined)	none
COc1ccc(C2CC(c3ccccc3)Oc3cc(C)cc(C)c32)cc1 (centres undefined)	none (no result: Lassa entry inh, Pf growth 48h, Pf growth 96h, MARV entry inh)
CCN(CC(=O)Nc1ccc2c(c1)OCCO2)C(=O)/C=C/c1ccccc1	Cycloheximide cs 36 (no result: Lassa entry inh, MARV entry inh)
C=CCNC(=O)c1ccccc1NS(=O)(=O)c1ccc(OC)c(C(=O)N2CCOCC2)c1	none (no result: Lassa entry inh)
COc1cc([C@@H]2[C@H]3CN(C)CC=C3C(C#N)=C(N)C2(C#N)C#N)cc2c1OCO2	none
COC(=O)c1ccccc1S(=O)(=O)N1CCC(C(=O)OCC(=O)c2ccccc2OC)CC1	Pf growth 48h 10µM, Pf growth 96h inconclusive (no result: Shiga inhibitor, Cycloheximide cs)

Source: PubChem
